# Data published in PubChem BioAssay (NCI).
# About 83,000 compounds went through this panel and 20% of them were active in at least one assay; those are over-represented in the sample as a whole.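 The endpoint reported here, percent growth, reads 100 for growth as untreated, 0 for no net growth and -100 for all cells dead.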 A number with no mark means an inactive call. The source made the active and inactive calls. Rule for the calls: active = growth percent below 10; inactive = the rest.
# Assays:
# Experiment in all cases: NCI-60 one-dose screen, 48 h (100 = growth as untreated, 0 = no growth, -100 = all killed)
# Details in all cases: 10 µM unless noted
# DU-145 prostate = test system: DU-145 prostate
# K-562 leukemia = test system: K-562 leukemia
# MALME-3M melanoma = test system: MALME-3M melanoma
# MDA-MB-231 breast = test system: MDA-MB-231 breast
# RXF 393 renal = test system: RXF 393 renal
# SF-268 CNS = test system: SF-268 CNS
# SF-295 CNS = test system: SF-295 CNS
# SF-539 CNS = test system: SF-539 CNS
# UACC-257 melanoma = test system: UACC-257 melanoma
# M14 melanoma = test system: M14 melanoma
# HCT-15 colon = test system: HCT-15 colon
# HT29 colon = test system: HT29 colon
# SNB-19 CNS = test system: SNB-19 CNS
# U251 CNS = test system: U251 CNS
# PC-3 prostate = test system: PC-3 prostate
# SK-MEL-5 melanoma = test system: SK-MEL-5 melanoma
# UACC-62 melanoma = test system: UACC-62 melanoma
# LOX IMVI melanoma = test system: LOX IMVI melanoma
# SK-MEL-28 melanoma = test system: SK-MEL-28 melanoma
# SNB-75 CNS = test system: SNB-75 CNS
SMILES,growth (DU-145 prostate),growth (K-562 leukemia),growth (MALME-3M melanoma),growth (MDA-MB-231 breast),growth (RXF 393 renal),growth (SF-268 CNS),growth (SF-295 CNS),growth (SF-539 CNS),growth (UACC-257 melanoma),growth (M14 melanoma),growth (HCT-15 colon),growth (HT29 colon),growth (SNB-19 CNS),growth (U251 CNS),growth (PC-3 prostate),growth (SK-MEL-5 melanoma),growth (UACC-62 melanoma),growth (LOX IMVI melanoma),growth (SK-MEL-28 melanoma),growth (SNB-75 CNS)
COc1ccc(S(=O)(=O)NCCNc2nccc(-c3c(-c4cccc(N)c4)nc4sccn34)n2)cc1,105%,88.9%,101%,104%,107%,99.7%,99.2%,110%,102%,102%,101%,93.5%,108%,104%,83.6%,98%,100%,98.4%,117%,
COc1ccc(C/C(C)=C(\c2ccc(Cl)cc2)c2ccc(OCCN3CCCCCC3)cc2)cc1,106%,20.7%,104%,99.9%,93.1%,88.4%,100%,90.8%,94.7%,90.2%,43.1%,15.7%,84.6%,64.5%,69.2%,80%,93.2%,90%,91%,
C/C(Cc1ccc(Cl)cc1)=C(\c1ccc(OCCN2CCCCCC2)cc1)c1ccc(OC(=O)C2CCCCC2)cc1,70.4%,11.4%,85.7%,85.4%,56.2%,57%,89.8%,74.2%,91%,12.7%,39%,18.4%,77.6%,45%,51.5%,83.5%,68.1%,65.8%,61.2%,
C(=N\Nc1ccccn1)/c1ccccn1,9.51% (active),19.3%,-2.58% (active),47.6%,17%,-0.109% (active),21.7%,7.48% (active),-18.9% (active),-35.8% (active),42.7%,19%,40.4%,13.4%,63.5%,-4.55% (active),2.66% (active),-11.6% (active),34.8%,
CCCCCCCCCCCCCCCCCCNC(=O)[C@H]1CSC(c2ccc(F)c(OC)c2)N1 (some centres undefined),26.5%,-56.3% (active),-91.2% (active),-83.4% (active),-93.6% (active),-69.9% (active),30.8%,-61.9% (active),-61.7% (active),-90.8% (active),6.47% (active),-84.5% (active),-40.2% (active),-96.6% (active),34.1%,-94.8% (active),-97.2% (active),14.1%,-93.3% (active),
Nc1nc2ccc(-c3nc4ccc5[nH]ncc5c4c4c3CCC4)cc2s1,16.5%,19.4%,-2.7% (active),42.2%,-21.9% (active),37.7%,13.6%,3.96% (active),36.9%,29.1%,11.3%,8.06% (active),42.6%,33.9%,23.1%,1.24% (active),-46.2% (active),,44.5%,
Nc1cc(O)cc2cccnc12,107%,88%,89.8%,78.5%,135%,107%,95.4%,101%,91.2%,83.8%,110%,106%,79.4%,86.7%,78.7%,72.4%,,,112%,
CCC(=O)Oc1ccc(/C(=C(\C)c2ccccc2)c2ccc(OCCN(CC)CC)cc2)cc1,102%,23%,80.3%,89.7%,93.4%,85.5%,95.2%,76.9%,87.4%,69%,54.3%,7.83% (active),87.8%,71.6%,66.7%,74.8%,93.4%,87.8%,80.3%,
CC[C@]12C=CCN3CC[C@@]4(c5ccc(OC)cc5N(C)[C@H]4[C@@](O)(C(=O)OC)[C@@H]1OC(=O)CCC(=O)N[C@@H](Cc1c[nH]c4ccccc14)C(=O)OC)[C@@H]32,99.4%,85.7%,57.2%,67.6%,15.5%,85.5%,99.3%,102%,67%,97.3%,97.2%,89.1%,96.3%,99.3%,80.5%,90.4%,92%,84.1%,37.6%,
CN1CCN(Cc2ccc(NC(=O)c3cncc(C#Cc4cncc5nccnc45)c3)cc2C(F)(F)F)CC1,47.7%,10.4%,-17.7% (active),26.9%,28.1%,58.9%,70.7%,26.9%,35.5%,9.82% (active),40.6%,22.7%,92.1%,76.3%,67.6%,41.9%,16.6%,-7.67% (active),13.3%,
COc1cc(/C=N\NC(=O)CN2CCN(c3cc4c(cc3F)c(=O)c(C(=O)N/N=C/c3ccc(O)c(OC)c3)cn4C3CC3)CC2)ccc1O,66.3%,40.5%,62.4%,59.5%,86.9%,59.4%,90.5%,86.9%,41%,80%,97.2%,14.1%,55.5%,55.3%,69.7%,56.8%,52.9%,8.64% (active),79.8%,
COc1cc(NCCCCN=C(N)NC(N)=NC(C)C)c2ncccc2c1,127%,39.1%,-2.65% (active),21.3%,154%,54.1%,113%,78.1%,25.2%,92.4%,122%,53.9%,55.9%,50%,,17%,77%,46.6%,86.4%,
O=C(/C=C\c1cccc([N+](=O)[O-])c1)c1ccccc1,59%,180%,36.6%,104%,14.9%,25.8%,89.9%,85.4%,,26.8%,21%,4.18% (active),,31.1%,40.7%,76.3%,71.9%,3.66% (active),5.24% (active),77.6%
O=[N+]([O-])c1cccc(-c2nc3sccn3c2-c2ccnc(NCCCNS(=O)(=O)c3ccc(F)cc3)n2)c1,10.6%,7.51% (active),-9.59% (active),44.9%,53.4%,9.32% (active),5.57% (active),26.5%,0.0199% (active),0.021% (active),-3.76% (active),18.4%,,26.8%,-3.27% (active),-76.7% (active),-45% (active),,-1.76% (active),
CCC(=O)OCc1cccc(OC)c1,111%,62.4%,116%,97.4%,103%,107%,104%,98%,,96.3%,92.2%,90%,,93.2%,86.5%,104%,95.8%,92.1%,107%,59.7%
CC1CN(Cc2ccco2)C(=S)N(c2ccccc2)C1=O (centres undefined),110%,62.7%,97.8%,106%,111%,105%,92.3%,90.8%,,99.6%,98.2%,93.4%,,93.4%,86.5%,100%,,94.1%,102%,62.2%
